Compound activity (PubChem)
Most compounds without a hit are left out; they make up all but 3.4% or so of the library.
PNC inhibitor = High Content Assay for Compounds that inhibit the Assembly of the Perinucleolar Compartment | hit rate 3.1% among 140,000 | activity change (PNC), negative = inhibition, % at 10 µM | PC3M PTB-GFP, PNC prevalence imaging, 16 h; hits give low values;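 active means readout at or below -70, meaning at least 70% loss of cells showing the perinucleolar compartment, a nuclear body marking cancer cells; inconclusive means readout between -30 and a set limit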;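 further: plate controls were DMSO wells for no effect and camptothecin positive control wells for full effect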
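Compounds are pinned in duplicate onto adhered PC3M cells stably expressing GFP-tagged PTB and incubated 16 h at 37 C. Cells are then fixed, nuclei stained with Hoechst, and PNC-positive cells counted.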
IMPase cell inh = qHTS Assay for Identifying the Cell-Membrane Permeable IMPase Inhibitors. inhibition (IP1 accumulation), % at 46.1 µM. Inositol monophosphatase 1 (Rattus norvegicus), P97697. CHO-M1 cells, IP1 accumulation, HTRF TR-FRET ratio. AID 901, 2007. 120,000 tested, under 10 active; active means well fitted curve in the direction sought with a large enough effect in the signal ratio, not every such curve was filed as active; inconclusive means small, poorly fitted or top-dose-only effect, or a change in a side signal; inactive means no such curve, though single readings can be large or run the other way; the % refers to the signal ratio;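 further: cells stimulated with carbachol in lithium chloride buffer; plate controls were DMSO basal wells for no effect and reference inhibitor wells for full effect; higher means more IMPase inhibition seen as more IP1 and lower FRET ratio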
Target sequence (P97697 whole entry, looked up): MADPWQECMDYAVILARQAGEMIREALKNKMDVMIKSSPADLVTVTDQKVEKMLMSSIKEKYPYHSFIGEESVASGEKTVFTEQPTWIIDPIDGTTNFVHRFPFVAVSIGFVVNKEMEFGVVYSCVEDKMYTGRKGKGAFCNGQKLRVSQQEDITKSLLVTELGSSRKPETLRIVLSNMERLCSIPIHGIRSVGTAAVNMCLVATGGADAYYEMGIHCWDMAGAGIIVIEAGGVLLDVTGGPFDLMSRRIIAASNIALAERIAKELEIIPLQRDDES
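Seeded CHO-M1 cells were dosed with compound at up to 46 uM, stimulated with carbachol for 30 min, then lysed in IP-One detection reagents. Higher IP1 lowers the TR-FRET signal.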
IMPase Li inh = qHTS Assay for Identifying the Cell-Membrane Permeable IMPase Inhibitors: Potentiation with Lithium; Potency, µM (doses to about 59.4 µM), for the others: at the top dose activity, negative = IMPase inhibition, most hits filed as inhibitors; hit rate 0.35% among 210,000; CHO-M1 cells, IP1 TR-FRET (IP-One), carbachol + lithium;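 further: IP1 builds up when IMPase is blocked and the TR-FRET signal falls; potency means the concentration at half of the fitted maximal effect; plate controls were basal vehicle for no effect and high inhibitor control for full effect; nearly all actives have a fitted effect of over 50% in size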
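Steps: plate 2000 CHO-M1 cells per well and culture 16–30 h; add compound and lithium; incubate 30 min, 37C; add d2-IP1 tracer and Eu cryptate anti-IP1 antibody in lysis buffer; read after 10 min at room temperature.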
NPSR antagonist = qHTS Assay for Antagonists of the Neuropeptide S Receptor: cAMP Signal Transduction; hit rate 1% among 220,000; CHO-NPSR cells, cAMP TR-FRET, antagonist mode; Potency, µM (highest dose often 38.3 µM), inactives show at the top dose activity change, negative = inhibition, hits mostly inhibitors; Q6W5P4; further: potency means the concentration at half of the fitted maximal effect; on the % scale 0 is the no-effect control and ±100 the full control effect; nearly all actives have a fitted effect of over 50% in size
Target sequence (Q6W5P4 whole entry, looked up): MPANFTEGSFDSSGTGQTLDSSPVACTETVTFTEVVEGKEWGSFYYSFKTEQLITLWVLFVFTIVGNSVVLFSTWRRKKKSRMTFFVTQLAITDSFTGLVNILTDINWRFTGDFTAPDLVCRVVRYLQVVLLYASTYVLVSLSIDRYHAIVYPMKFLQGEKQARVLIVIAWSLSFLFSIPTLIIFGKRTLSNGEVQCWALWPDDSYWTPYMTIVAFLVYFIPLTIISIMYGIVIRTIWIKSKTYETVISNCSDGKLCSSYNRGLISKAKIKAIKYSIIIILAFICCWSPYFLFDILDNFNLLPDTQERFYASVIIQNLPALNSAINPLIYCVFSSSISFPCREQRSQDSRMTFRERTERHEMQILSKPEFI
HttQ103 aggreg = qHTS Multiplex Assay to Identify Dual Action Probes in a Cell Model of Huntington: Aggregate Formation (GFP); PC12 HttQ103-GFP aggregates, Acumen cytometry, 40 h; Potency, µM (doses to about 46.1 µM), for the others: top-dose activity change, negative = inhibition, hits mostly inhibitors; hit rate 1.1% among 220,000; AID 1688, 2009; further: potency means the concentration at half of the fitted maximal effect; on the % scale 0 is the no-effect control and ±100 the full control effect; nearly all actives have a fitted effect of over 60% in size
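PC12 cells stably carrying ecdysone-inducible HTT exon 1 Q103–GFP were induced with tebufenozide (100 nM final) and treated with library compounds in titration. GFP aggregates in lysates were counted by laser scanning cytometry.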
HTT ATP protect = qHTS Multiplex Assay to Identify Dual Action Probes in a Cell Model of Huntington: Cytoprotection (ATP). hit rate 0.14% among 230,000. PC12 HTT-Q103 induced, cytoprotection, ATP luminescence, 40 h. Potency, µM (highest dose often 56.4 µM), for inactives: cytoprotection (ATP increase), most hits filed as activators; further: potency means the concentration at half of the fitted maximal effect; % of control where 0% means no effect; nearly all actives have a fitted effect of over 45% in size
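Rat PC12, Q103 Htt exon1-GFP fusion, ecdysone promoter; tebufenozide inducer 100 nM final; compound titration; qHTS, 1500 cells/well; ATPlite luminescent read.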
The depositor's hits bear a star; ? = inconclusive; . = not tested or not shown; ! = a repeat was not active; [ ] = another dose, or the depositor's remark. Unless noted, the call rests on the fitted dose curve; in most records, active means well fitted curve in the direction sought with a large enough effect; inconclusive means small, poorly fitted or top-dose-only effect, or another doubt; inactive means no such curve, though single readings can be large; an effect the other way counts as inactive or inconclusive.

SMILES	PNC inhibitor	IMPase cell inh	IMPase Li inh	NPSR antagonist	HttQ103 aggreg	HTT ATP protect
Cn1cc(Br)c(NS(=O)(=O)c2ccc(Cl)s2)n1	.	.	.	3%	0%[9.22 µM]	5%[10 µM]
Oc1ccc(/C=N/Nc2nccnc2Cl)c(O)c1	53	8	47%[38.3 µM]	-20%[46.1 µM]	-30%[9.22 µM]	0%
CC(C)(C)OC(=O)N1CCC[C@H]1C(=O)NCc1ccc(Cl)cc1Cl	.	.	13%	-19%	-4%	-11%[10 µM]
Cc1nnc(N2C(=O)C(O)=C(C(=O)c3ccco3)C2c2ccc(F)cc2)s1 (stereo not drawn)	-13	?	?	-1%[46.1 µM]	-4%	18%[10 µM]
N#C[C@H](Cc1ccc(O)cc1)c1ccc(O)cc1	.	-2	15%	.	.	8%
O=C(O)c1ccc(/C=N/NC(=O)c2cc(-c3cccs3)nc3ccccc23)cc1	-107*	.	-2%	-3%	-7%	-11%[10 µM]
CC1CCN(c2nc3c(c(=O)[nH]c(=O)n3C)n2CC(C)CSc2nnnn2-c2ccccc2)CC1 (stereo not drawn)	7	.	10%	4%	?	25%[10 µM]
O=C(CCN1C(=O)/C(=C/c2ccccc2Cl)SC1=S)NNC(=O)c1cccnc1	.	.	.	-4%	21%[9.22 µM]	19%[10 µM]
CC(C)C[C@@H](CC(=O)N[C@@H](CCCN)CC(=O)N[C@@H]1CCNC[C@H]1C(=O)N[C@H](CC(=O)N[C@@H](CCC(=O)O)CC(=O)O)CC(C)C)NC(=O)[C@@H]1CCCC[C@H]1N	.	.	12%	.	.	-8%[1.9 µM]
NNC(=O)c1ccc(CSc2n[nH]c(=O)[nH]c2=O)cc1	.	.	.	-30%	6%[9.22 µM]	10%[10 µM]
COc1cc2c(cc1NC(=O)c1cccc(S(=O)(=O)N(C)C)c1)oc1ccccc12	-107*	.	-4%	-20%	15%	?
COc1cccc2c1C(=O)c1c(O)c3c(c(O)c1C2=O)C[C@@](O)(C(C)=O)C[C@@H]3O[C@H]1C[C@H](N)[C@H](O)[C@H](C)O1	-115*	16	33%	?	2.2µM*!	-142%
CCC(NC(=O)c1ccc([N+](=O)[O-])cc1[N+](=O)[O-])c1ccccc1 (stereo not drawn)	13	2	1%[38.3 µM]	13%[46.1 µM]	-7%	-4%
Cc1cc(C)c2c(C)c(C(=O)NCc3ccncc3)oc2c1	-100*	-4	2%	-1%[46.1 µM]	11%	22%[10 µM]
O=C(Nc1ccc(Br)cc1Cl)NC1CC1	.	.	5%	-26%	18µM*	-19%
C=C[C@H]1CCC=C2C(=O)CCC[C@@H]21	.	.	2%	.	.	.
Cc1cc(C)cc(SCc2noc(C(=O)NCC3CCCO3)c2C(=O)O)c1 (stereo not drawn)	-24	1	-10%[38.3 µM]	0%[46.1 µM]	14%	-7%
O=C(c1ccc(Cl)cc1)N1CCN(C(=O)c2ccco2)CC1	-100*	1	5%[38.3 µM]	-6%[46.1 µM]	-5%	-14%
O=C(O)COc1cccc(-c2ocnc2-c2nc(-c3ccccc3)c(-c3ccccc3)o2)c1	.	-7	-4%	.	.	-1%
COc1cccc(Nc2nc(NCC3CCCO3)c3ccccc3n2)c1 (stereo not drawn)	-4	16	-3%[38.3 µM]	?	10µM*	-132%
CS(=O)(=O)c1ccc(C(=O)Nc2ccc(N3CCOCC3)cc2)c(Cl)c1	.	.	1%	0%	-1%	-18%
O=C(COc1nsnc1N1CCOCC1)N/N=C/c1ccccc1O	-2	.	-1%	2%	14µM*	.
COc1ccccc1N1CCN(Cc2cc(Br)c(O)c3ncccc23)CC1	5	9	-6%[38.3 µM]	-23%[46.1 µM]	10µM*	-50%
C1CNCCNCCCNCCNC1	-115*	.	-3%	-6%	16%	.
CCOc1ccc(S(=O)(=O)N(C(=O)c2ccncc2)c2ccc3oc(C)c(C(=O)OC)c3c2)cc1	.	13	.	.	.	.
SMILES	PNC inhibitor	IMPase cell inh	IMPase Li inh	NPSR antagonist	HttQ103 aggreg	HTT ATP protect
COc1ccc2oc(=N)c(C(=O)Nc3ccccc3)cc2c1	-83*	-7	8%[38.3 µM]	-10%[46.1 µM]	5%	-23%
O=C(O)CCC(=O)N1N=C(c2c(-c3ccccc3)c3cc(Cl)ccc3[nH]c2=O)CC1c1cccs1 (stereo not drawn)	-28	.	-7%	-4%	-6%	2.8µM*
COc1ccc(-c2csc(NC(=S)NC(=O)/C=C/c3ccco3)n2)cc1OC	-106*	.	-8%	1µM*	4%	-30%[10 µM]
Cc1ccc(Cn2c(CN3CCOCC3)nc3c2c(=O)n(C)c(=O)n3C)cc1	-100*	-19	-1%	-5%[46.1 µM]	2%	-12%[10 µM]
Cc1ccc(N2C(S)=C(C#N)C(=O)NC2c2cccs2)cc1 (stereo not drawn)	-114*	.	0%	-49%	-9%	-15%[10 µM]
C/C=C1\CC2C=CC1C2 (stereo not drawn)	.	.	4%	.	.	-23%
Cc1oc2cc(OC(=O)c3ccco3)ccc2c(=O)c1-c1nc2ccccc2n1C	-93*	.	-2%	5%	29%	.
Cc1ccc(OCCCC(=O)Nc2sc3c(c2C(N)=O)CCCC3)cc1	.	2	.	.	.	.
Cc1ccc(NC(=O)CCCCCNS(=O)(=O)c2ccc(C)cc2)cc1	29	.	2%	-10%	-4%	.
CNS(=O)(=O)c1cc(-c2nnc(Nc3cc(C)ccc3C)c3ccccc23)ccc1C	.	7	.	.	.	.
O=S(=O)(c1cccc(C(F)(F)F)c1)N1CCC(c2cc(-c3cccc4ccccc34)n[nH]2)CC1	70	-1	0%[38.3 µM]	-7%[46.1 µM]	1µM*	-74%
CC1=NNC(=O)C1CCC(=O)N/N=C/C(Br)=C/c1ccccc1 (stereo not drawn)	-115*	2	.	-11%[46.1 µM]	-1%	-3%[10 µM]
COc1ccc(Oc2coc3cc(OC(=O)/C=C/c4ccccc4)ccc3c2=O)cc1	-81*	4	4%	-5%[46.1 µM]	-9%	29%[10 µM]
O=C(NCCc1c[nH]c2ccccc12)c1cc2sccc2n1Cc1ccccc1	-8	9	14%[38.3 µM]	?	3%[9.22 µM]	-26%
CC(=O)OCC1OC(C#Cc2ccc(F)cc2F)C=CC1OC(C)=O (stereo not drawn)	.	.	.	.	.	-24%[10 µM]
N#C/C(=C\c1ccc([N+](=O)[O-])o1)C(=O)Nc1ccc(F)cc1	.	.	10%	-47%	?	-4%[10 µM]
COCCn1c(=O)cnc2cnc(OC)nc21	.	.	1%	.	.	17%
O=C(c1cc2sccc2n1Cc1ccccc1)N1CCN(c2nc3ccccc3s2)CC1	76	11	4%[38.3 µM]	-23%[46.1 µM]	7.9µM*	-34%
Cc1ccn(C(=O)c2ccc(NC(=O)CC(C)C)cc2)n1	.	.	-3%	3%	4%[9.22 µM]	-16%
CC(O)CN(C)CC/C=C1/c2ccccc2CSc2ccccc21 (stereo not drawn)	58	.	15%	12%	8.9µM*	6%[10 µM]
Cn1c(-[n+]2c(-c3ccccc3)cc(-c3ccccc3)cc2-c2ccccc2)nc2cc([N+](=O)[O-])ccc21	4	?	.	10µM*	?	-10%[10 µM]
C=CCOC(=O)c1[nH]c2c(c1C)C(=O)CC(c1ccco1)C2 (stereo not drawn)	-29	8	28%[38.3 µM]	?	14%	-44%
